Measurements published in publication PMC12136788.
Residue numbers refer to the chain shown, from its start. Over roughly 24,000 sequences, “enrichment r” has its median near 0.99; the highest 2% begin near 3.7. The sample as a whole holds a higher share of the highest values than the screen did.

T1: UNK ZnF1-3 (human, UniProt Q9C0B0 31-174)
T1 sequence: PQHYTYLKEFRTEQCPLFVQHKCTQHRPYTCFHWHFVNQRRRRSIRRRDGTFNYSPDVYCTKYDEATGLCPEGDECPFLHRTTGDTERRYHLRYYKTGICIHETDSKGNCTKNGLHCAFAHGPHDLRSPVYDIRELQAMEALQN

B1: 5790880_5791000_6181_CDS_ENSG00000108021_ENST00000328090|human|control|control (ssRNA)
RNA: GGGAGUUCUACAGUCCGACGAUCGAAGUUCAACGACGACUCAUAGCCAUCUGUGGGAACAUCUUUUUUCCUGGUGUAACUACCUCUUAAAGUAUAAGAAUCCUCCAAAUCCAGUCUGGGAUUUCUACAAUCACCAAGCAGGUCCAACAGAGGAUUGAGCAUCA
B2: chr12:133780691:133780692:+_ENSG00000090612_ENST00000541009|hu_hu|motif|central (ssRNA)
RNA: GGGAGUUCUACAGUCCGACGAUCUCAUAUGGUUUUUCACCUGAAUGAGUUCUCAUGUGUAUAAUUAGGUAUGACUUGCUGCGGAAAGCUUUCCCACAUUCACUGCACCCAUAAGGCUUUUCCCCUGCAUGAGUUCGCUGAUGUCAACAGAGGAUUGAGCAUCA
B3: 5036412_5036532_457_CDS_ENSMUSG00000022536_ENSMUST00000115844|mouse|control|control (ssRNA)
RNA: GGGAGUUCUACAGUCCGACGAUCGCCUGAAGUCACCCUCUUCUUUCCUUCUCCCAUGUUCUUCUUCACCUUCCCUUCAGACAGGCUAAGCUUGCGUUUCUCAUCACCUGAGUUUGGCCUACUUCUCUCCUCACUGGAAUUACGCAACAGAGGAUUGAGCAUCA
B4: chr5:37680062:37680063:+_ENSMUSG00000029121_ENSMUST00000031004|mus_hu|mus_mus_mus_hu_False|58_98 (ssRNA)
RNA: GGGAGUUCUACAGUCCGACGAUCUUUGGGUGUAGCUGGCACCUCGUACACAGGACCGUCAUACAUGCCCCUGGAAACACUAUGCAAUCCAAAAACCUUAUUCCUGAUUUUGACGCGCUGGUACAGGUGCUCCGGGAACGCCUUCAACAGAGGAUUGAGCAUCA
B5: chr7:97619395:97619396:-_ENSMUSG00000030614_ENSMUST00000032843|mus_mus|motif|central (ssRNA)
RNA: GGGAGUUCUACAGUCCGACGAUCCAGGGAUGCAUAGGUCUUCAAAGCUUCAUAUUUAACCUUGAAACUGUUUCGGAAAACGGAGUUUGCCAUUAUGCCAGACAAACUACUACUUGUUCCAAAGACCAAAGUUCCAUGUAUAUUCAACAGAGGAUUGAGCAUCA
B6: chr6:86474593:86474594:-_ENSMUSG00000051695_ENSMUST00000053015|mus_hu|motif|central (ssRNA)
RNA: GGGAGUUCUACAGUCCGACGAUCACAUUUCUUAUCGACAAACAGAAAUAAAAUUCAUGAGCCAAAAAACCCAAAACAAAACGGAAAACAGGGAAAAGCUUAUAAAACUAAAUAUGGAUCCCAGCAUUAACAGCUGAACAGAGACAACAGAGGAUUGAGCAUCA
B7: chr2:27118074:27118075:-_ENSMUSG00000009621_ENSMUST00000056176|mus_hu|FALSE|FALSE (ssRNA)
RNA: GGGAGUUCUACAGUCCGACGAUCAUUCACAGAUAUAUAACGGGAGAUUUGGAUGAAAUAAUUACAAACUUUUUUCCCCUUAAAAAACAAACAAGCCAAACAAAACACAAACAAAACAAAAACCCCAAAACCAAAACACAAGACCAACAGAGGAUUGAGCAUCA
B8: 90301638_90312025_2792_CDS_ENSG00000196730_ENST00000408954|human|control|control (ssRNA)
RNA: GGGAGUUCUACAGUCCGACGAUCGACAACAACAUGGAUUGACGUGGGAUCAUUUGCAGCAAAAUAGUCAUAACAGCAGAAAUACACAGGAUUUCCAGAGAACUCCCACACGCUGAAAUCGCCAACUCCAUUCAAAUAAGCGUUCAACAGAGGAUUGAGCAUCA
B9: chr6:86474593:86474594:-_ENSMUSG00000051695_ENSMUST00000053015|mus_hu|FALSE|FALSE (ssRNA)
RNA: B6 RNA with G82U, G83A
B10: chr2:131139019:131139020:-_ENSMUSG00000048911_ENSMUST00000059372|mus_mus|FALSE|FALSE (ssRNA)
RNA: GGGAGUUCUACAGUCCGACGAUCGAUAUAGAUGUUGAGAGGCAGAUUCUGGAAUCCAAUAUUAGGCAUCCUGAAGUUAUAAUGUGGGAAAUCUGAGCUCAUGGAUGAACCGGGCGACGGGCAGCGGGCGUGCGGGCGGCGGCGCAACAGAGGAUUGAGCAUCA
B11: chr11:77336104:77336105:-_ENSG00000074201_ENST00000525064|hu_mus|hu_hu_hu_mus_False|98_108 (ssRNA)
RNA: GGGAGUUCUACAGUCCGACGAUCCUCGCACAUUGCAGUGAACAUUGCCUCCAAUGCUGACUUAUCACUGGGCACAAAUCGAAAUUCAGAAAUGGGUUCAACAUCAUCAUUGUCUUCCUCAUCUUCAUCAGAGAGAGGUUCUUUCAACAGAGGAUUGAGCAUCA
B12: 49074419_49074539_462_3pUTR_ENSMUSG00000020346_ENSMUST00000109194|mouse|control|control (ssRNA)
RNA: GGGAGUUCUACAGUCCGACGAUCCACAGGCAAUGACCAGGAUGGGGAUCUGCACUGGUGAGGGGGUCACAGGCACACGGGGCCAGGCUGGAGGGGCCACAGUGGGAACUCUCCACCUCUGCCUCCACAAAGCAUAAUGCUCCUCAACAGAGGAUUGAGCAUCA
B13: chr8:92086081:92086082:+_ENSG00000155100_ENST00000285420|hu_mus|motif|central (ssRNA)
RNA: GGGAGUUCUACAGUCCGACGAUCAAUCCGAGGUGGUUGAUUCUCAAGUACCAAGUUUGAAAUGUUAACAGCAACAGAAUCGGUCUUACUGUCCUUGAAAGUCAAUUGCUUCAAUUGCUCCAGUUCUUCCCUGUGUUUUUGCUCCAACAGAGGAUUGAGCAUCA
B14: chr3:10015032:10015033:+_ENSMUSG00000027533_ENSMUST00000029046|mus_mus|mus_mus_mus_hu_True|38_48 (ssRNA)
RNA: GGGAGUUCUACAGUCCGACGAUCGUUUUUACCAUCACAAGUGAUGAUACAAUCUGGCUUGGCCAUUGCGCCCAUUUUUCGCAAAGCCAGUCCUACUCCUAGCUCUUUCAUGUAUUCAUCAAAGCCUUUGCUGUCCACCAGGCGCAACAGAGGAUUGAGCAUCA

What follows are binders tested against T1, UNK ZnF1-3 (assay: nsRBNS (natural sequence RNA bind-n-seq); RBNS binding buffer (assumed for nsRBNS): 25 mM Tris pH 7.5, 150 mM KCl, 3 mM MgCl2, 0.01% Triton X-100, 500 ug/ml BSA, 20 U/ml SUPERase-In, 4 C; UNK is unkempt and MSI1 is Musashi-1; names of the RNAs are library labels; protein concentration not given here; high values mean tight binding).

Q: B1 was tested. Which binding signal did it give?
A: The binding signal was 1.18 enrichment R.

Q: Which binding signal does the source give for B2 here?
A: Its binding signal is 0.705 enrichment R.

Q: Which binding signal does the source give for B3 here?
A: Its binding signal is 0.512 enrichment R.

Q: With B4 as the binder, how does the binding signal read?
A: The binding signal was 0.673 enrichment R.

Q: For B5, which binding signal is on record?
A: The binding signal was 0.591 enrichment R.

Q: For B6, which binding signal is on record?
A: Its binding signal is 4.53 enrichment R.

Q: With B7 as the binder, how does the binding signal read?
A: Its binding signal is 3.28 enrichment R.

Q: With B8 as the binder, how does the binding signal read?
A: Its binding signal is 2.03 enrichment R.

Q: For B9, which binding signal is on record?
A: Its binding signal is 5.48 enrichment R.

Q: How did the binding signal turn out when B10 was run?
A: The binding signal was 0.719 enrichment R.

Q: B11 was tested. Which binding signal did it give?
A: Its binding signal is 0.914 enrichment R.

Q: For B12, which binding signal is on record?
A: Its binding signal is 0.862 enrichment R.

Q: How did the binding signal turn out when B13 was run?
A: Its binding signal is 1.01 enrichment R.

Q: B14 was tested. Which binding signal did it give?
A: The binding signal was 0.575 enrichment R.
